From PubChem BioAssay
Where “and” joins values, the source holds several entries; their conditions need not be identical. Identical values can stand only once. Calls of active or inactive are those of the source.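 How the source made its calls, unless noted: active means thallium flux through the channel raised or lowered by more than 3 SD from vehicle-only wells, actives on both sides; inactive means the rest.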

Tests used:
[1] = liver-stage malaria parasite growth inhibition, primary screen, cell-based, HepG2, luciferase luminescence, HepG2 viability (AID 624349; in the data active means parasite load remaining mostly below about 12%, no sharp cut-off; inactive means mostly above about 10%;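 further: 100% = mean of DMSO negative control wells on the same plate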); settings: P. berghei liver stage in HepG2, luciferase luminescence, concentration not given here; parasite load remaining: stronger effect = lower value; viability: measured here: HepG2 viability without parasites
[2] = Cy5 fluorescence interference with SSB-bound oligo, artefact control for HCV NS3 helicase inhibitor project, biochemical, NIH Clinical Collection, E. coli SSB (AID 743268; call rule not given here)
[3] = system: Hepatitis C virus NS3 helicase; assay: HCV NS3 helicase inhibitors, primary screen, biochemical, fluorescence polarization, NIH Clinical Collection (AID 743270; call rule not given here); settings: NS3 helicase binding to Cy5-dT15 DNA, stronger effect = higher value, concentration not given here
[4] = target: Single-stranded DNA-binding protein (Escherichia coli (strain K12)) (UniProt P0AGE0); assay: E. coli SSB displacement from DNA, counter-screen for HCV NS3 helicase inhibitor project, biochemical, fluorescence polarization, NIH Clinical Collection (AID 743271; in the data active means inhibition above about 28%); settings: stronger effect = higher value, concentration not given here
[5] = fluorescence interference in NS3h assay format, artefact control for HCV NS3 helicase inhibitor project, biochemical, NIH Clinical Collection (AID 743272; call rule not given here;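 further: HCV NS3 helicase with a Cy5 labelled single stranded DNA probe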); settings: fluorescence interference counterscreen, stronger effect = lower value
[6] = system: Neuropilin-2 / VEGF-C interaction (human); assay: inhibitors of NRP2–VEGF-C binding, biochemical, microplate binding format, z-score (AID 743281; call rule not given here); settings: microplate NRP2/VEGF-C binding assay; stronger effect = lower value
[7] = modulation of C. elegans fzo-1 (AID 1259413; call rule not given here;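 further: fzo-1 mutant C. elegans worms in liquid wells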); settings: C. elegans fzo-1 modulator screen, mean read-out; stronger effect = higher value
[8] = sensitizers of A549 cells to miR-34 induction, primary screen, imaging, A549 dox-inducible miR-34, nuclei and caspase counts (AID 1347080;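 active means compounds whose cell count with miR-34 switched on is under 0.7 times the count with it off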); settings: A549 miR-34 inducible, Hoechst nuclei count, 48 h
F380Y = assay: modulators of BK channel variants, profiling panel, selectivity assay, cell-based, U2OS BacMam, thallium flux, beta subunits (AID 1259406); settings: at 30 µM;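 further: initial slope of Thallos dye fluorescence rise after thallium is added; log ratio against the mean of 0.3% DMSO vehicle wells on the same plate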
F380Y/beta1 = assay: as above; settings: at 30 µM
F380Y/beta2Delta = assay: as above; settings: at 30 µM
F380Y/beta4 = assay: as above; settings: at 30 µM
[9] = target: Calcium-activated potassium channel subunit alpha-1 (Homo sapiens) + Leucine-rich repeat-containing protein 26 (Homo sapiens) (UniProt Q12791+Q2I0M4); assay: as above; settings: F380Y/Slo1WT/gamma1, at 30 µM
R275C = assay: as above; settings: at 30 µM
R275C/beta1 = assay: as above; settings: at 30 µM
R275C/beta2Delta = assay: as above; settings: at 30 µM
R275C/beta4 = assay: as above; settings: at 30 µM
R275C/Slo1WT/beta2 = assay: as above; settings: at 30 µM
[10] = survival rescue of mitochondrial mutant cells in low glucose, primary screen, MELAS cybrids, Rieske KO mouse fibroblasts, CellTiter-Glo (AID 1508586;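 active means mean z-score across replicates of 1.96 or higher in either the MELAS or the Rieske mutant cell line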;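 further: z relative to plate mean and SD of compound and empty wells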)
[11] = viability rescue of complex I mutant cybrids, primary screen, cell-based, galactose medium, ATP luminescence (AID 1645843;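 active means z-score of at least 1.8 in each of two replicates, scored against plate mean and spread of sample wells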;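 further: positive z means more ATP and so rescue of galactose-driven cybrid death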); settings: complex I mutant cybrid cells, 72 h, stronger effect = higher value
[12] = stronger effect = lower value, cell number ratio, induced over uninduced
[13] = measured here: relative caspase fold change +Dox/-Dox
[14] = measured here: total cells with miR-34 induction, stronger effect = lower value
[15] = measured here: total cells without miR-34 induction
[16] = MELAS cybrid survival, CellTiter-Glo 48 h, stronger effect = higher value
[17] = Rieske KO mouse fibroblast survival, CellTiter-Glo 72 h

Sequence of Calcium-activated potassium channel subunit alpha-1 (Homo sapiens) + Leucine-rich repeat-containing protein 26 (Homo sapiens) (Q2I0M4 whole entry, looked up, one chain of several): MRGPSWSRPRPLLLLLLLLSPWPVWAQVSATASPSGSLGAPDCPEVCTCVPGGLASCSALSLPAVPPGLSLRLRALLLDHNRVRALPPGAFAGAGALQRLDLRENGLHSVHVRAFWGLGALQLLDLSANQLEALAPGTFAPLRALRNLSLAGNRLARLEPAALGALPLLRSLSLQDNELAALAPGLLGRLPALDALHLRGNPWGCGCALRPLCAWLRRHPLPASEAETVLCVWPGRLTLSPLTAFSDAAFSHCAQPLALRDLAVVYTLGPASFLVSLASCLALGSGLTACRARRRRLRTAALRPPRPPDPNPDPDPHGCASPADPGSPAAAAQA

CN(C)[C@@H]1C(=O)C(C(=O)NCN2CCCC2)=C(O)[C@@]2(O)C(=O)C3=C(O)c4c(O)cccc4[C@@](C)(O)C3CC12 (stereo partly specified)
0.92: fold change [8, 13]
inactive: parasite load remaining [1] 77.2% and 69.4% | inhibition [3] -3.71% | z-score [6] 0.267 | mean signal [7] 213 | fold change [8, 12] 0.896 | log fold change Tl+ flux (F380Y) -0.0801 | log fold change Tl+ flux (F380Y/beta1) -0.00765 | log fold change Tl+ flux (F380Y/beta2Delta) -0.0371 | log fold change Tl+ flux (F380Y/beta4) -0.0313 | log fold change Tl+ flux [9] 0.0591 | log fold change Tl+ flux (R275C) 0 | log fold change Tl+ flux (R275C/beta1) -0.0252 | log fold change Tl+ flux (R275C/beta2Delta) 0.0108 | log fold change Tl+ flux (R275C/beta4) -0.0407 | log fold change Tl+ flux (R275C/Slo1WT/beta2) 0.0233
9290: cell count [8, 14]
10400: cell count [8, 15]
91.9% and 67.8%: viability [1]
active: fluorescence ratio [2] 0.68 | inhibition [4] 45.3% | fluorescence ratio [5] 0.76

CO[C@H]1/C=C/O[C@@]2(C)Oc3c(C)c(O)c4c(O)c(c5c(c4c3C2=O)NC2(CCN(CC(C)C)CC2)N=5)=NC(=O)/C(C)=C\C=C\[C@H](C)[C@H](O)[C@@H](C)[C@@H](O)[C@@H](C)[C@H](OC(C)=O)[C@@H]1C
92.9%: viability [1]
8270: cell count [8, 15]
1.35: z-score [10, 17]
1.58: fold change [8, 13]
inactive: parasite load remaining [1] 23.3% | fold change [8, 12] 1.03 | z-score [10, 16] 1.35 | z-score [11] -1.49 | log fold change Tl+ flux (F380Y) 0.0411 | log fold change Tl+ flux (F380Y/beta1) -0.0629 | log fold change Tl+ flux (F380Y/beta4) -0.0899 | log fold change Tl+ flux [9] -0.055 | log fold change Tl+ flux (R275C/beta4) 0.00982 | log fold change Tl+ flux (R275C/Slo1WT/beta2) -0.0228
active: log fold change Tl+ flux (F380Y/beta2Delta) -0.104 | log fold change Tl+ flux (R275C) -0.198 | log fold change Tl+ flux (R275C/beta1) 0.128 | log fold change Tl+ flux (R275C/beta2Delta) -0.107
8520: cell count [8, 14]

CO[C@H]1/C=C/O[C@@]2(C)Oc3c(C)c(O)c4c(O)c(c(C=NN5CCN(C)CC5)c(O)c4c3C2=O)NC(=O)/C(C)=C\C=C\[C@H](C)[C@H](O)[C@@H](C)[C@@H](O)[C@@H](C)[C@H](OC(C)=O)[C@@H]1C
10300: cell count [8, 15]
active: fluorescence ratio [2] 0.107 | log fold change Tl+ flux (F380Y/beta2Delta) 0.125
2.93: fold change [8, 13]
inactive: parasite load remaining [1] 23.7% | inhibition [3] -3.18% | inhibition [4] 3.34% | fluorescence ratio [5] 0.87 | fold change [8, 12] 0.888 | z-score [11] -1.41 | log fold change Tl+ flux (F380Y) 0.0886 | log fold change Tl+ flux (F380Y/beta1) -0.0407 | log fold change Tl+ flux (F380Y/beta4) 0.0159 | log fold change Tl+ flux [9] -0.0449 | log fold change Tl+ flux (R275C) -0.067 | log fold change Tl+ flux (R275C/beta1) 0.00744 | log fold change Tl+ flux (R275C/beta2Delta) -0.0205 | log fold change Tl+ flux (R275C/beta4) 0.0765 | log fold change Tl+ flux (R275C/Slo1WT/beta2) -0.0151
9180: cell count [8, 14]
94.3%: viability [1]

CC1(C)C[C@@H]1C(=O)N/C(=C\CCCCSC[C@H](N)C(=O)O)C(=O)O
inactive: parasite load remaining [1] 86.6% | fluorescence ratio [2] 1.03 | inhibition [3] 0.4% | inhibition [4] -0.1% | fluorescence ratio [5] 1.01 | z-score [6] -0.458 | mean signal [7] 226 | log fold change Tl+ flux (F380Y) 0.00013 | log fold change Tl+ flux (F380Y/beta1) 0.0415 | log fold change Tl+ flux (F380Y/beta2Delta) 0.0097 | log fold change Tl+ flux (F380Y/beta4) -0.0167 | log fold change Tl+ flux [9] -0.0144 | log fold change Tl+ flux (R275C) -0.0675 | log fold change Tl+ flux (R275C/beta1) 0.00997 | log fold change Tl+ flux (R275C/beta2Delta) 0.0368 | log fold change Tl+ flux (R275C/beta4) 0.0142 | log fold change Tl+ flux (R275C/Slo1WT/beta2) 0.00806
71.9%: viability [1]

C=C1/C(=C\C=C2/CCC[C@]3(C)[C@@H]([C@H](C)CCCC(C)(C)O)CC[C@@H]23)C[C@@H](O)C[C@@H]1O
1.63 and 1.45: fold change [8, 13]
4940 and 8850: cell count [8, 15]
active: log fold change Tl+ flux (R275C/beta1) 0.0898
5100 and 8330: cell count [8, 14]
-0.598: z-score [10, 17]
inactive: parasite load remaining [1] 39.1% and 53.6% | fluorescence ratio [2] 0.98 | inhibition [3] 3.56% | inhibition [4] 2.21% | fluorescence ratio [5] 0.91 | fold change [8, 12] 1.03 and 0.94 | z-score [10, 16] -0.162 | z-score [11] -0.805 | log fold change Tl+ flux (F380Y) 0.103 | log fold change Tl+ flux (F380Y/beta1) 0.0867 | log fold change Tl+ flux (F380Y/beta2Delta) 0.0281 | log fold change Tl+ flux (F380Y/beta4) 0.0801 | log fold change Tl+ flux [9] 0.0668 | log fold change Tl+ flux (R275C) -0.0123 | log fold change Tl+ flux (R275C/beta2Delta) 0.0428 | log fold change Tl+ flux (R275C/beta4) 0.0602 | log fold change Tl+ flux (R275C/Slo1WT/beta2) -0.0015
72.4% and 142%: viability [1]

CN(CCO)CC(O)Cn1cnc2c1c(=O)n(C)c(=O)n2C (stereo unspecified) (tested in a mixture with another compound)
inactive: parasite load remaining [1] 65% | fluorescence ratio [2] 0.97 | inhibition [3] -0.22% | inhibition [4] 0.39% | fluorescence ratio [5] 0.94 | z-score [6] -0.276 | mean signal [7] 208 | fold change [8, 12] 1.72 | z-score [11] 0.47 | log fold change Tl+ flux (F380Y) 0.0136 | log fold change Tl+ flux (F380Y/beta1) 0.0124 | log fold change Tl+ flux (F380Y/beta2Delta) -0.0171 | log fold change Tl+ flux (F380Y/beta4) 0.017 | log fold change Tl+ flux [9] 0.0349 | log fold change Tl+ flux (R275C) -0.0477 | log fold change Tl+ flux (R275C/beta1) 0.0362 | log fold change Tl+ flux (R275C/beta2Delta) -0.03 | log fold change Tl+ flux (R275C/beta4) -0.00112 | log fold change Tl+ flux (R275C/Slo1WT/beta2) 0.00717
8830: cell count [8, 14]
66.2%: viability [1]
5120: cell count [8, 15]
0.852: fold change [8, 13]
